The values that follow come from PubChem BioAssay (EPA / NIEHS).

Each structure is given as a SMILES string. Several values for one entry are separate records, joined by “and”; a condition that tells them apart may be missing. Equal entries are not always repeated. Some compounds were tested as several samples or in several runs, with calls that do not always agree. Activity calls are given as the source filed them. The calls were made as follows: active = hit-call score of the fitted dose curve at least 0.9, where 1 is the maximum; inactive = score below 0.9.

Read-out in one experiment: matrix metalloproteinase-10 (MMP10), MMP10 (gene 4319)
The experiment can be described thus: LTEA_HepaRG_MMP10: Life Technologies and Expression Analysis (LTEA) Assay for matrix metalloproteinase-10 (MMP10) using HepaRG (AID 2283517). To be noted: mRNA level, 48 h; actives raise or lower the signal. A digest of the protocol:
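HepaRG, collagen I, ~100,000 cells/well; serum-free induction medium; 48 h exposure, duplicate, 8-pt half-log to 100 uM, 0.5% DMSO. Readout: TaqMan qRT-PCR, normalized to ACTB/GAPDH/POLR2A; bidirectional fit vs DMSO.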
Take `O=C(c1ccccc1)C1CCCCC1`: the molecule was called inactive.
The same measure, in the same setting: with `COc1c(Cl)ccc(Cl)c1C(=O)O` the entry was “inactive”.
With `CC(=O)[C@H]1CC[C@H]2[C@@H]3CCC4=CC(=O)CC[C@]4(C)[C@H]3CC[C@]12C`, the AC50 is 61.9 µM (active).
In the case of `CC1(C)C(C=C(Cl)Cl)C1C(=O)OCc1cccc(Oc2ccccc2)c1` (stereo not drawn), the outcome was inactive.
Consider `S=C(S)NCCNC(=S)S.[Mn+2].[S-]C([S-])=NCCN=C([S-])[S-].[Zn+2]`, for which the AC50 was 846 nM (active) and 655 nM (active).

Read-out in a further experiment: MYC, MYC (gene 4609)
The experiment can be described thus: LTEA_HepaRG_MYC: Life Technologies and Expression Analysis (LTEA) Assay for MYC using HepaRG (AID 2283518). To be noted: mRNA level, 48 h; actives raise or lower the signal. The essentials:
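Expression changes were scored by TaqMan qRT-PCR with ACTB, GAPDH and POLR2A normalization. Cultures in serum-free induction medium received duplicate 8-point concentration series, highest 100 uM, for 48 h; DMSO (0.5%) served as baseline.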
As to `CSC(=O)c1cccc2nnsc12`, the call was inactive.
Still for that read-out and setting: the same measure for `c1ccc(Nc2ccccc2)cc1`: “inactive”.
As for `CCOC(=O)NCCOc1ccc(Oc2ccccc2)cc1`, the AC50 was 79.9 µM (active).
On to `CC(C)(c1ccc(O)cc1)c1ccc(O)cc1`, for which the AC50 was 9.92 µM (active) and the outcome was inactive.
Turning to `Oc1ccc(C(c2ccc(O)cc2)C(Cl)(Cl)Cl)cc1`, the AC50 is 78 µM (active).
In the case of `CCOC(=O)c1ccc(O)cc1`, the call was inactive.
The same measure, in the same setting: with `CCCCCOC(=O)COc1cc(N2C(=O)C3=C(CCCC3)C2=O)c(F)cc1Cl` the entry was “inactive”.
Consider `C[C@]12CC[C@@H]3c4ccc(O)cc4C[C@@H](CCCCCCCCCS(=O)CCCC(F)(F)C(F)(F)F)[C@H]3[C@@H]1CC[C@@H]2O` (stereo partly drawn), for which the concentration at half-maximal activity (AC50) was 0.0578 µM (active).
With `CCCCCCC(C)OC(=O)COc1nc(F)c(Cl)c(N)c1Cl` (stereo not drawn), the result was inactive.
On the same count and under the same terms, the same measure for `N[C@@H](Cc1cc(I)c(Oc2ccc(O)c(I)c2)c(I)c1)C(=O)O`: “inactive”; for `CCNc1nc(N)nc(Cl)n1`: “inactive”.
`COCCO`: the molecule was called inactive.
`CCN(Cc1c(F)cccc1Cl)c1c([N+](=O)[O-])cc(C(F)(F)F)cc1[N+](=O)[O-]`: the AC50 was 50 µM (active).
Take `CN(C)C(=O)Nc1ccc(Cl)c(Cl)c1`: the half-maximal activity concentration (AC50) is 68.8 µM (active).
In the case of `CCCCOCCOCCOCc1cc2c(cc1CCC)OCO2`, the result was inactive.
On the same count and under the same terms, the same measure for `CCOC(=O)C(C)Oc1ccc(Oc2cnc3cc(Cl)ccc3n2)cc1` (stereo not drawn): “inactive”; for `CCSC(=O)N(CC(C)C)CC(C)C`: “inactive”.
The same measure, in the same setting: the same measure for `COC(=O)CSc1cc(N=c2sc(=O)n3n2CCCC3)c(F)cc1Cl`: “inactive”.
With `c1ccc2[nH]c(-c3cscn3)nc2c1`, the AC50 is 40 µM (active).
Turning to `CCCCC(CC)COC(=O)c1ccccc1C(=O)O` (stereo not drawn), the molecule was called inactive.
The same measure, in the same setting: with `CCOC(=O)C(C)Oc1ccc(Oc2nc3ccc(Cl)cc3o2)cc1` (stereo not drawn) the entry was “inactive”; with `O=C(c1ccccc1)C1CCCCC1`, “inactive”; with `COc1c(Cl)ccc(Cl)c1C(=O)O`, “inactive”.
With `CC(=O)[C@H]1CC[C@H]2[C@@H]3CCC4=CC(=O)CC[C@]4(C)[C@H]3CC[C@]12C`, the AC50 was 34.3 µM (active).
As to `CC1(C)C(C=C(Cl)Cl)C1C(=O)OCc1cccc(Oc2ccccc2)c1` (stereo not drawn), the molecule was classed as inactive.
For `S=C(S)NCCNC(=S)S.[Mn+2].[S-]C([S-])=NCCN=C([S-])[S-].[Zn+2]`, the AC50 was 4.59 µM (active) and 3.61 µM (active); the outcome was inactive.
